# Assay results as given in the supplement of paper PMC12636033.
# ± gives the standard deviation of the averaged measurements. In all, about 33,000 sequences were measured (“E-score (rank enrichment, -0.5 to 0.5)”: median about -0.0043, highest 2% from about 0.24 on). For the sample, the highest values were picked, then their nearest neighbours and some sequences at random.
# Tested on: 2Sp-muMax20 (muMax20 with two 2,6-bis(methyl)pyridine Cys staples)
# Test: PBM 8-mer E-score (E-score (rank enrichment, -0.5 to 0.5)); higher = stronger preferential binding
# Description: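 Protein binding microarray (universal PBM chip covering all 10-mers in fixed probe flanks) with chemically synthesized human Max(13-93) bHLH-LZ analogs (not full-length Max) bearing noncanonical residues (hArg, Tha, Aib, Nle at 65) and aromatic Cys staples. Read-out per 8-mer (and its reverse complement): E-score (rank-based enrichment, -0.5 to 0.5) and Z-score of median probe intensity.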
row,Sequence,PBM 8-mer E-score
1,AACAAATA,0.212 ± 0.063
2,AGTCGCAA,0.119 ± 0.018
3,ACACAGAA,0.0709 ± 0.022
4,CACTCAGG,0.00926 ± 0.0019
5,TCCCCACA,0.235 ± 0.0063
6,GCAACGGC,-0.147 ± 0.018
7,AAGCATGT,0.208 ± 0.059
8,CCATAGCA,0.135 ± 0.0028
9,CGCCTATC,0.0914 ± 0.054
10,ACTAAGCT,-0.0864 ± 0.087
11,CTAATCAG,-0.0147 ± 0.026
12,GAAATGCA,0.135 ± 0.11
13,ACATATGC,0.0823 ± 0.085
14,CAAGCGCA,0.245 ± 0.058
15,AGCCCAAC,0.0919 ± 0.041
16,TACTAGTA,0.25 ± 0.055
17,GGTATCTA,-0.00749 ± 0.008
18,CCATTTCG,-0.131 ± 0.16
19,CCTATTCG,-0.105 ± 0.0044
20,ATATACTC,0.0166 ± 0.11
21,GATTTTCC,-0.0716 ± 0.0054
22,AGTCATAA,0.037 ± 0.035
23,GACATGTA,0.217 ± 0.066
24,CTCCCCAC,0.278 ± 0.015
25,TAAGAGCA,0.145 ± 0.072

row,Sequence,PBM 8-mer E-score
1,AACCCATG,0.139 ± 0.032
2,CACGTGCA,0.419 ± 0.027
3,ATGGGGAC,0.0501 ± 0.13
4,AGGAATAA,0.0163 ± 0.077
5,AGATAAAC,0.00083 ± 0.061
6,ATTCTCAC,0.0448 ± 0.078
7,ATGGTATC,0.165 ± 0.011
8,AAATACGC,0.236 ± 0.058
9,ATTAATCA,0.259 ± 0.059
10,TCACGTAA,-0.0172 ± 0.028
11,TCGGAGAA,-0.136 ± 0.017
12,ACTATAAT,0.1911 ± 0.00057
13,AATGGGTA,0.0946 ± 0.14
14,ACGTGGCT,0.238 ± 0.019
15,AATTTATA,0.27046 ± 0.00013
16,TTCGGCAA,0.0437 ± 0.12
17,ATCCTCGG,-0.136 ± 0.022
18,AACTGTAT,0.104 ± 0.043
19,ATTTCGTG,0.166 ± 0.031
20,TCTTCGCA,0.0987 ± 0.026
21,ATACATAA,0.0924 ± 0.008
22,ATTATAAA,0.263 ± 0.069
23,AACATATA,0.269 ± 0.036
24,CCACATAA,0.0944 ± 0.027
25,ATCTTAGA,0.0255 ± 0.036

row,Sequence,PBM 8-mer E-score
1,CCGGATCA,-0.0752 ± 0.094
2,AAAGGCCC,-0.012 ± 0.043
3,AGTTGGTC,-0.13 ± 0.083
4,ATTATATG,0.198 ± 0.017
5,ACATAGCT,-0.143 ± 0.0071
6,GCTTACGA,0.0276 ± 0.057
7,GAATGACA,-0.0425 ± 0.0067
8,ACGATGGA,-0.164 ± 0.01
9,AAACCTGA,-0.0739 ± 0.087
10,ACATAAAA,0.144 ± 0.037
11,ACCAAATG,-0.043 ± 0.09
12,TTCTAAAA,-0.19 ± 0.05
13,ATATATTG,0.221 ± 0.0031
14,TGTCTGAA,0.0107 ± 0.0037
15,GTCAACTA,0.0356 ± 0.0025
16,AGCAACAG,-0.0291 ± 0.074
17,TCCCGCCA,-0.0738 ± 0.002
18,AAAATTAG,0.129 ± 0.0083
19,CCCATAAG,0.182 ± 0.018
20,ATACCAGA,0.118 ± 0.019
21,TGTTTTAA,0.0917 ± 0.0018
22,CTCCTGCA,-0.0859 ± 0.085
23,ACCATGTA,0.0783 ± 0.049
24,GAAAGTAA,0.0437 ± 0.0096
25,CACGCGAC,0.277 ± 0.013

row,Sequence,PBM 8-mer E-score
1,TGACCCCA,0.108 ± 0.02
2,CGCCCCAC,0.303 ± 0.0035
3,CATTACCC,0.0244 ± 0.022
4,GCGCGCTA,0.235 ± 0.021
5,CTTCCCCA,0.0675 ± 0.046
6,CCCGTCCC,-0.0481 ± 0.028
7,CAACTCGA,-0.0837 ± 0.0059
8,CATTATAA,0.246 ± 0.1
9,TATGTCAA,0.224 ± 0.067
10,TAGAATGA,0.207 ± 0.064
11,CAATAAAC,0.137 ± 0.053
12,CGAACATC,0.00373 ± 0.037
13,AATATTAC,0.294 ± 0.0036
14,GGTTTTTA,0.118 ± 0.05
15,CCCCTTCA,0.248 ± 0.1
16,CGGATCAA,-0.188 ± 0.075
17,ATTTCGTC,0.279 ± 0.019
18,GCCTTAGC,-0.154 ± 0.029
19,CACGCAAC,-0.0734 ± 0.013
20,CTAATTAC,0.108 ± 0.024
21,ATATTAGG,0.297 ± 0.029
22,AACGGCCA,-0.0961 ± 0.022
23,GGTATAAA,0.134 ± 0.012
24,ATGAGCAG,0.0835 ± 0.083
25,CCCGTAGA,-0.219 ± 0.0027

row,Sequence,PBM 8-mer E-score
1,CATGATAC,0.253 ± 0.048
2,AACATGTC,0.143 ± 0.038
3,AAATATGG,0.18 ± 0.0044
4,TCACCCCA,0.276 ± 0.021
5,AGTAGGGA,0.0183 ± 0.02
6,CGCGTGAG,0.219 ± 0.012
7,CTTATCAC,0.00992 ± 0.026
8,ACTGAGAT,0.0783 ± 0.12
9,AAATCGTG,0.0374 ± 0.006
10,GGCGCTAA,-0.136 ± 0.035
11,CTAATTAG,-0.0106 ± 0.077
12,GTACTGAA,0.149 ± 0.041
13,ATAGTAAT,0.19 ± 0.084
14,ATCAAGCA,-0.065 ± 0.053
15,ACTACACA,0.317 ± 0.02
16,GCACGCGA,0.0689 ± 0.0054
17,GATCAGTA,0.141 ± 0.0015
18,GTTCCTCA,-0.0919 ± 0.021
19,CTTACTAC,0.122 ± 0.0036
20,CGAACATA,0.255 ± 0.034
21,CGGTTCGA,-0.0332 ± 0.043
22,AGTATACA,0.218 ± 0.026
23,CATAGTAA,0.159 ± 0.099
24,ATATACGG,0.0505 ± 0.015
25,AACCCGCC,0.128 ± 0.019

row,Sequence,PBM 8-mer E-score
1,CTTCGAGA,-0.0158 ± 0.028
2,ACCCTCCC,0.26 ± 0.043
3,CAAAGGCC,0.0557 ± 0.1
4,CCCCCATA,0.0149 ± 0.042
5,CTAGAATA,0.108 ± 0.076
6,CAGAAAAG,0.0222 ± 0.11
7,CAGCGTGG,0.039 ± 0.028
8,GTTATAGA,0.175 ± 0.05
9,CACACGCG,0.281 ± 0.035
10,CTCTTAGA,-0.116 ± 0.051
11,CTTAAATA,0.139 ± 0.098
12,ATAAAAAA,0.202 ± 0.038
13,CATTAGTA,-0.0474 ± 0.081
14,ATATGGGG,0.239 ± 0.024
15,AATTATAG,0.148 ± 0.082
16,TAACGTGA,0.093 ± 0.036
17,ATATATCG,0.0892 ± 0.031
18,AAGATCTT,0.322 ± 0.058
19,AACGCGCT,-0.0289 ± 0.021
20,ACATATAG,0.174 ± 0.031
21,CCTCCCCA,0.31 ± 0.028
22,GCCCACCC,0.417 ± 0.02
23,CGCATGCC,0.189 ± 0.053
24,AAAATTAT,0.252 ± 0.027
25,GCCCCTCC,0.237 ± 0.036

row,Sequence,PBM 8-mer E-score
1,ATTGTTTA,-0.0168 ± 0.043
2,CATGTGGC,0.173 ± 0.13
3,AATGAATG,0.24 ± 0.098
4,ATTTTGTA,0.239 ± 0.12
5,ACGTGTAG,0.0238 ± 0.1
6,ATAAGGAT,0.258 ± 0.011
7,ATACAGTA,0.259 ± 0.013
8,GTGGGGGA,0.0699 ± 0.011
9,ACTATTAG,-0.00553 ± 0.16
10,TTACTGAA,0.0517 ± 0.035
11,ACCCCGGC,-0.00709 ± 0.083
12,CACGCGTC,0.2622 ± 0.0015
13,ATGATGTC,0.14 ± 0.091
14,ACGTTGAA,0.123 ± 0.036
15,GCCCATAA,-0.0636 ± 0.086
16,ACCTCACG,-0.0339 ± 0.093
17,ACCACGTC,-0.0398 ± 0.011
18,ACGTATAT,0.145 ± 0.039
19,AGCGTGTG,0.146 ± 0.035
20,CACGTGTA,0.389 ± 0.023
21,AGGATTTG,-0.0789 ± 0.0065
22,AACGCGTT,0.0704 ± 0.016
23,GCATCCAC,0.0775 ± 0.049
